For part of these data: Entries with a potency or affinity are not part of this list. Activity calls are given as the source filed them.
What was measured:
[1] = Ebola virus entry assay, green fluorescence channel
[2] = Ebola virus entry assay, blue channel fluorescence
[3] = Ebola virus entry assay, green fluorescence channel; remark: listed apart in the source
[4] = Ebola virus entry assay, ratio channel readout
[5] = Ebola virus entry assay, blue channel fluorescence; remark: listed apart in the source
[6] = Ebola virus entry assay, ratio channel
[7] = Ebola virus entry assay, green channel fluorescence
[8] = Ebola virus entry assay, blue channel fluorescence; remark: listed apart in the source
[9] = Ebola virus entry assay, reporter ratio channel; AC50: Channel type: primary unless noted; outcome: Channel type: primary unless noted
[10] = Ebola virus entry assay, blue channel (ratio component)
[11] = Ebola virus entry cell assay, ratio channel
[12] = Ebola virus entry reporter assay, green channel fluorescence
[13] = Immunotoxin (HA22) sensitization/mitigation study. Vehicle arm (PBS) (AID 1159510); conditions: cancer cells viability with PBS vehicle (HA22 study); series mostly up to 46.1 µM; further: potency means the concentration at half of the fitted maximal effect
[14] = Immunotoxin (SS1P) sensitization/mitigation study. Vehicle arm (DMEM) (AID 1159513); conditions: cell viability with vehicle (DMEM); series mostly up to 46.1 µM; further: potency means the concentration at half of the fitted maximal effect
[15] = qHTS assay for measurement of the activity of small molecule inhibitors on Zika virus induced Caspase-3 activity in human astrocytoma cells (AID 1224859; active means well fitted inhibition curve with a large enough effect;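 further: plate controls were ZIKV-infected untreated cells for no effect and uninfected cells for full effect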); conditions: SNB-19 ZIKV-induced caspase-3/7, luminescence, 6 h; series mostly up to 45.7 µM
Summary of the method: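 Readout is luminescence from Caspase-Glo 3/7 added after a 6 h ZIKV infection (2 FFU/cell) of compound-pretreated (1 h) SNB-19 cells; data expressed as % inhibition versus uninfected and infected wells.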
Wherever efficacy is given: 0% is about no effect.

CN(CCOc1ccc(NS(C)(=O)=O)cc1)CCc1ccc(NS(C)(=O)=O)cc1
inactive: efficacy [1] 20.2% | outcome [2] | outcome [3] | outcome [4] | outcome [5] | outcome [6] | outcome [7] | outcome [8] | outcome [9] | outcome [10] | outcome [11]

COc1ccc(-c2cc(=S)ss2)cc1
inactive: efficacy [1] -17.7% | outcome [2] | outcome [3] | outcome [4] | outcome [5] | outcome [6] | outcome [7] | outcome [8] | outcome [9] | outcome [10] | outcome [11]

CC(=O)O[C@]1(C(C)=O)CC[C@H]2[C@@H]3C=C(C)C4=CC(=O)CC[C@]4(C)[C@H]3CC[C@@]21C
inactive: efficacy [1] 20% | outcome [2] | outcome [3] | outcome [4] | outcome [5] | outcome [6] | outcome [7] | outcome [8] | outcome [9] | outcome [10] | outcome [11]

COc1ccc2nc(S(=O)Cc3ncc(C)c(OC)c3C)[nH]c2c1 (stereo not drawn)
inactive: efficacy [1] 22.2% | outcome [2] | outcome [3] | outcome [4] | outcome [5] | outcome [6] | outcome [7] | outcome [8] | outcome [9] | outcome [10] | outcome [12] | outcome [11] | Potency [13] | Potency [14]

C=C(CC)C(=O)c1ccc(OCC(=O)O)c(Cl)c1Cl
inactive: efficacy [1] 39.8% | outcome [2] | outcome [3] | outcome [4] | outcome [7] | outcome [11]
active: AC50 [5] 14.1 µM | AC50 [6] 15.8 µM | AC50 [9] 15.8 µM

Clc1ccc(C(c2ccccc2Cl)C(Cl)Cl)cc1 (stereo not drawn)
active: AC50 [5] 31.6 µM | AC50 [6] 22.4 µM | AC50 [9] 22.4 µM
inactive: efficacy [1] -31.8% | outcome [2] | outcome [3] | outcome [4] | outcome [7] | outcome [11]

Nc1ncn([C@@H]2O[C@H](CO)[C@@H](O)[C@H]2O)c(=O)n1
active: Potency [13] 4.18 µM | Potency [14] 14.8 µM
inactive: efficacy [1] -20.9% | outcome [2] | outcome [3] | outcome [4] | outcome [5] | outcome [6] | outcome [7] | outcome [8] | outcome [9] | outcome [10] | outcome [11]

CCC(C)n1ncn(-c2ccc(N3CCN(c4ccc(OC[C@H]5CO[C@](Cn6cncn6)(c6ccc(Cl)cc6Cl)O5)cc4)CC3)cc2)c1=O (stereo partly drawn)
active: AC50 [2] 5.01 µM | AC50 [4] 2 µM | AC50 [11] 2 µM | Potency [13] 0.743 µM | Potency [14] 16.6 µM
inactive: efficacy [1] 13.1% | outcome [3] | outcome [5] | outcome [6] | outcome [7] | outcome [9] | outcome [10]

CCCN1C[C@H](CSC)C[C@@H]2c3cccc4[nH]cc(c34)C[C@H]21
inactive: efficacy [1] 14.5% | outcome [2] | outcome [3] | outcome [4] | outcome [7] | outcome [8] | outcome [11]
active: AC50 [5] 11.2 µM | AC50 [6] 7.94 µM | AC50 [9] 7.94 µM

CCc1nc(N)nc(N)c1-c1ccc(Cl)cc1
active: AC50 [5] 39.8 µM | AC50 [9] 39.8 µM
inactive: efficacy [1] 26.9% | outcome [2] | outcome [3] | outcome [4] | outcome [6] | outcome [7] | outcome [8] | outcome [11]

CC(COc1ccccc1)N(CCCl)Cc1ccccc1 (stereo not drawn)
active: AC50 [5] 28.2 µM | AC50 [6] 17.8 µM | AC50 [9] 17.8 µM
inactive: efficacy [1] 44% | outcome [2] | outcome [3] | outcome [4] | outcome [7] | outcome [8] | outcome [12] | outcome [11]

CCC1=C[C@@H]2CN(C1)Cc1c([nH]c3ccccc13)[C@@](C(=O)OC)(c1cc3c(cc1OC)N(C)[C@H]1[C@@](O)(C(=O)OC)[C@H](OC(C)=O)[C@]4(CC)C=CCN5CC[C@]31[C@@H]54)C2
inactive: efficacy [1] -100% | outcome [3] | outcome [4] | outcome [7] | outcome [9] inactive [Channel type: confirmation] | outcome [10]
active: AC50 [2] 0.112 µM | AC50 [5] 7.94 µM | AC50 [6] 2.51 µM | AC50 [11] 0.282 µM

CCC(C)(C)C(=O)O[C@H]1C[C@@H](C)C=C2C=C[C@H](C)[C@H](CC[C@@H]3C[C@@H](O)CC(=O)O3)[C@H]21
active: AC50 [6] 7.08 µM | AC50 [9] 7.08 µM | Potency [14] 7.1 µM
inactive: efficacy [1] 37.4% | outcome [2] | outcome [3] | outcome [4] | outcome [5] | outcome [7] | outcome [10] | outcome [12] | outcome [11]

CCn1cc(C(=O)O)c(=O)c2cc(F)c(N3CCNCC3)cc21
inactive: efficacy [1] -31.6% | outcome [2] | outcome [3] | outcome [4] | outcome [5] | outcome [6] | outcome [7] | outcome [8] | outcome [9] | outcome [12] | outcome [11]

C=C[C@H]1CN2CC[C@H]1C[C@@H]2[C@@H](O)c1ccnc2ccc(OC)cc12
active: AC50 [5] 20 µM | AC50 [9] 35.5 µM
inactive: efficacy [1] 36.3% | outcome [2] | outcome [3] | outcome [4] | outcome [6] | outcome [7] | outcome [8] | outcome [12] | outcome [11]

Oc1ccc(C2CNCCc3c2cc(O)c(O)c3Cl)cc1 (stereo not drawn)
inactive: efficacy [1] 16.5% | outcome [2] | outcome [3] | outcome [4] | outcome [5] | outcome [6] | outcome [7] | outcome [9] | outcome [12] | outcome [11]

CCOC(=O)C1(c2ccccc2)CCN(CCC(C#N)(c2ccccc2)c2ccccc2)CC1
active: AC50 [5] 14.1 µM | AC50 [6] 10 µM | AC50 [9] 10 µM | AC50 [11] 14.1 µM
inactive: efficacy [1] -34.7% | outcome [2] | outcome [3] | outcome [4] | outcome [7] | outcome [12] | outcome [15]

CNC(=O)c1cc(Oc2ccc(NC(=O)Nc3ccc(Cl)c(C(F)(F)F)c3)cc2)ccn1
inactive: efficacy [1] 20.4% | outcome [2] | outcome [3] | outcome [4] | outcome [6] | outcome [7] | outcome [12] | outcome [11]
active: AC50 [5] 39.8 µM | AC50 [9] 35.5 µM | Potency [13] 14.8 µM | Potency [14] 20.9 µM
